Experimental findings from PubChem BioAssay (NCI) are described below.

Test systems include SK-MEL-2 melanoma; EKVX NSCLC; SN12C renal; UO-31 renal; TK-10 renal; ACHN renal; CAKI-1 renal; A498 renal; CCRF-CEM leukemia; MOLT-4 leukemia; SR leukemia; OVCAR-8 ovarian; OVCAR-5 ovarian; OVCAR-4 ovarian; SK-OV-3 ovarian; IGROV1 ovarian; OVCAR-3 ovarian; HS 578T breast; NCI/ADR-RES ovarian; RPMI-8226 leukemia.
What all share (assay): NCI-60 one-dose screen, 48 h (100 = growth as untreated, 0 = no growth, -100 = all killed)
What all share (conditions): 10 µM unless noted

The structures appear in SMILES notation. This is part of a sample that, as a whole, favours compounds with a hit. Of some 83,000 tested, about 20% had one in any assay.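 The endpoint reported here, percent growth, reads 100 for growth as untreated, 0 for no net growth and -100 for all cells dead.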 A number with no mark means an inactive call. Active and inactive are the calls of the source. Rule for the calls: active = growth percent below 10; inactive = the rest.

Turning to `C[C@@H]1N=C(c2ccc(Cl)cc2Cl)Nc2nc3ccccn3c2C1=O`, the growth was 38.2% with SK-MEL-2 melanoma; 82.5% with EKVX NSCLC; 75.8% with SN12C renal; 52.4% in the test on UO-31 renal; 74.5% in the test with TK-10 renal; 60.2% in the test with ACHN renal. Also, the growth with CAKI-1 renal was 47.2%; in the test with A498 renal, 60.7%; with CCRF-CEM leukemia, 56.6%; in the test with MOLT-4 leukemia, 50.4%; in the test on SR leukemia, 33%; with OVCAR-8 ovarian it was 68.1%. For the same molecule, the growth was 91.2% with OVCAR-5 ovarian; 89.5% in the test with OVCAR-4 ovarian; 50.1% in the test with SK-OV-3 ovarian; 41.9% with IGROV1 ovarian; 2.44% (active) with OVCAR-3 ovarian; 52% in the test on HS 578T breast. Further, the growth in the test with NCI/ADR-RES ovarian is 44.5%.

Take `C=CN(C(=O)N1CCN(c2cc3c(cc2F)c(=O)c(C(=O)O)cn3C2CC2)CC1)c1nc(-c2ccc(C)cc2)cs1`: the growth with SK-MEL-2 melanoma was 35.2%; in the test on EKVX NSCLC, 24.2%; with SN12C renal, 8.99% (active); in the test on UO-31 renal it was 13.4%; with TK-10 renal, 42.3%; in the test with ACHN renal, 27.7%. In addition, the growth in the test with CAKI-1 renal was 20.9%; in the test with A498 renal it was -4.05% (active); in the test with CCRF-CEM leukemia, 4.64% (active); in the test with MOLT-4 leukemia, 13.9%; in the test on SR leukemia, 13.7%; in the test on OVCAR-8 ovarian it was 14.1%. In addition, the growth was 38.5% in the test with OVCAR-5 ovarian; 23.3% in the test on OVCAR-4 ovarian; -5.97% (active) in the test on SK-OV-3 ovarian; 22.4% with IGROV1 ovarian; 5.61% (active) in the test on OVCAR-3 ovarian; 13.8% with HS 578T breast. The growth in the test with NCI/ADR-RES ovarian is 44.9%.

`COC(=O)[C@@H](Cc1c[nH]c2ccccc12)NC[C@@H](O)CN1C(=O)/C(=C\c2cc(OC)c(OC)c(OC)c2)c2ccccc21`: the growth is 58.1% with SK-MEL-2 melanoma; 85.7% with EKVX NSCLC; 73% in the test on SN12C renal; 58.3% in the test on UO-31 renal; 101% in the test on TK-10 renal; 75.5% with ACHN renal. Further, the growth in the test on CAKI-1 renal is 73.1%; with A498 renal, 69.5%; in the test on CCRF-CEM leukemia, 20.7%; with MOLT-4 leukemia, 1.92% (active); in the test with SR leukemia it was 12.2%; in the test with OVCAR-8 ovarian, 59.3%. Moreover, the growth is 105% in the test on OVCAR-5 ovarian; 63.1% in the test on OVCAR-4 ovarian; 98.6% with SK-OV-3 ovarian; 78.9% in the test with IGROV1 ovarian; 65.3% in the test with OVCAR-3 ovarian; 76% in the test on HS 578T breast. For the same molecule, in the test with NCI/ADR-RES ovarian, the growth was 78.6%.

As for `Oc1cccc(-c2nc(-c3n[nH]c(=S)n3-c3ccccc3)cc3c2[nH]c2ccccc23)c1`, the growth in the test on SK-MEL-2 melanoma is -9.51% (active); in the test on EKVX NSCLC it was 50.3%; in the test with SN12C renal, 44.9%; in the test with UO-31 renal, 49.6%; with TK-10 renal it was 47.9%; in the test on ACHN renal it was 53%. Besides, the growth was 64.6% in the test with CAKI-1 renal; -14.8% (active) in the test with A498 renal; 21.3% in the test on CCRF-CEM leukemia; 26.2% in the test on MOLT-4 leukemia; 19.2% in the test with SR leukemia; 17.8% in the test on RPMI-8226 leukemia. In addition, the growth is 24.7% in the test on OVCAR-8 ovarian; 73.1% with OVCAR-5 ovarian; 56.8% with OVCAR-4 ovarian; 37.3% in the test on SK-OV-3 ovarian; 3.83% (active) with OVCAR-3 ovarian; 35.1% in the test on HS 578T breast. In addition, in the test on NCI/ADR-RES ovarian, the growth was 91.6%.

`CC1(C)CC[C@]2(CO)CC[C@]3(C)C(=CC[C@@H]4[C@@]5(C)CCNCC(C)(C)[C@@H]5CC[C@]43C)[C@@H]2C1`: the growth with SK-MEL-2 melanoma is 53.7%; with EKVX NSCLC, 97.5%; with SN12C renal it was 80.5%; with UO-31 renal, 75.3%; with TK-10 renal, 95%; in the test with ACHN renal it was 88%. The growth is 67.3% with CAKI-1 renal; 84.2% with A498 renal; 73.8% with CCRF-CEM leukemia; 49.3% in the test on MOLT-4 leukemia; -24.3% (active) in the test with SR leukemia; -26.1% (active) in the test with RPMI-8226 leukemia. Moreover, the growth with OVCAR-8 ovarian was 87.4%; with OVCAR-5 ovarian, 81.8%; with OVCAR-4 ovarian, 81%; with SK-OV-3 ovarian, 95.4%; with OVCAR-3 ovarian, 89.5%; with HS 578T breast, 96.7%. Also, the growth with NCI/ADR-RES ovarian was 91.9%.

With `C#Cc1cccc(Nc2nc(Cl)nc3cc(NC(=O)CCl)ccc23)c1`, the growth in the test with SK-MEL-2 melanoma was -75.9% (active); in the test with EKVX NSCLC, -76.5% (active); in the test on SN12C renal it was -70.7% (active); with UO-31 renal, -96% (active); with TK-10 renal, -96.3% (active); with ACHN renal, -98% (active). Moreover, the growth with CAKI-1 renal is -96.9% (active); in the test with A498 renal, 59.6%; in the test on CCRF-CEM leukemia, -17.4% (active); in the test on MOLT-4 leukemia it was -24.9% (active); in the test on SR leukemia, -39.7% (active); in the test with RPMI-8226 leukemia, -47.6% (active). In addition, the growth with OVCAR-8 ovarian is -23.9% (active); with OVCAR-5 ovarian it was -92% (active); with OVCAR-4 ovarian, -66.4% (active); in the test with SK-OV-3 ovarian it was -18.9% (active); in the test with OVCAR-3 ovarian, -88.1% (active); with HS 578T breast, -14% (active). Besides, the growth in the test on NCI/ADR-RES ovarian was -14.4% (active).

Take `O=[N+]([O-])c1ccc(N/N=C\c2cc(Cl)ccc2O)nc1`: the growth with SK-MEL-2 melanoma is 44.3%; in the test on EKVX NSCLC it was 31%; with SN12C renal, 39.3%; with UO-31 renal, 8.96% (active); with TK-10 renal it was 107%; with ACHN renal, 17.6%. The growth with CAKI-1 renal was -14.1% (active); in the test with A498 renal, 106%; in the test on CCRF-CEM leukemia it was 19.1%; with MOLT-4 leukemia it was 13.8%; in the test on SR leukemia, 10.6%; in the test with RPMI-8226 leukemia, 40.8%. Further, the growth in the test with OVCAR-8 ovarian was 32.9%; in the test on OVCAR-5 ovarian, 88.8%; in the test on OVCAR-4 ovarian, 36.1%; in the test with SK-OV-3 ovarian it was 46.6%; with OVCAR-3 ovarian, 48.5%; in the test with HS 578T breast, 64.2%. Also, the growth with NCI/ADR-RES ovarian is 17.4%.

In the case of `C=C(C)[C@@H]1CC[C@]2(C#N)CC[C@]3(C)[C@H](CC[C@@H]4[C@@]5(C)CCCNC(C)(C)[C@@H]5CC[C@]43C)[C@@H]12`, the growth was 110% in the test on SK-MEL-2 melanoma; 68.9% with EKVX NSCLC; 60.3% with SN12C renal; 71.8% in the test on UO-31 renal; 118% with TK-10 renal; 94.6% with ACHN renal. Further, the growth is 62.2% in the test on CAKI-1 renal; 82.4% in the test on A498 renal; 50.6% in the test with CCRF-CEM leukemia; 40% in the test on MOLT-4 leukemia; -26% (active) in the test on SR leukemia; 82.7% with OVCAR-8 ovarian. Further, the growth with OVCAR-5 ovarian was 88.6%; with OVCAR-4 ovarian it was 72.4%; in the test on SK-OV-3 ovarian it was 118%; in the test with IGROV1 ovarian, 46.4%; in the test on OVCAR-3 ovarian, 70.1%; with HS 578T breast, 91.8%. Also, the growth in the test with NCI/ADR-RES ovarian is 88.3%.
